The nature of test [1]: A CellTox Green Cytotoxicity Assay to monitor cytotoxicity in HEK293 cells - 40 hour (AID 1224871). Note: nearly all actives have a fitted effect of over 45% in size. Note: potency is the fitted concentration of half-maximal effect. The method, boiled down:
(§1)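 HEK293 cells, 600/well, were preincubated 5 hours and then exposed to compounds at 37 C for up to 40 hours. A cell-impermeant cyanine dye staining dead-cell DNA was read by fluorescence at 0, 8, 16, 24, 32 and 40 h time points.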

Test [2] in a line: qHTS RealTime-Glo MT Cell Viability Assay in HEK293 cells - 16 hour (AID 1224872). For activity change, negative = cytotoxicity: top concentration of the series differs between compounds. Note: nearly all actives have a fitted effect of over 50% in size. Note: potency is the fitted concentration of half-maximal effect. The method, boiled down: (§2)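 Assay medium contained NanoLuc luciferase plus cell-permeant prosubstrate, added with HEK293 cells at 600 cells/well. After 5 h at 37 C/5% CO2 compounds were added; plates stayed at 37 C for 40 h with serial luminescence reads.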
On the technique in general: In qHTS, concentration-response curves come from the screen itself.

Test [3] in a line: qHTS RealTime-Glo MT Cell Viability Assay in HepG2 cells - 8 hour (AID 1224873). Note: nearly all actives have a fitted effect of over 55% in size. Note: potency is the fitted concentration of half-maximal effect. The method, boiled down:
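HepG2 cells mixed with RealTime-Glo MT reagents (NanoLuc plus cell-permeant prosubstrate) were seeded at 600 cells/well, incubated 5 h at 37 C/5% CO2, then pinned with compounds in DMSO; nonlytic luminescence tracked viability during 40 h treatment.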

Test [4] is described as follows: qHTS RealTime-Glo MT Cell Viability Assay in HEK293 cells - 40 hour (AID 1224874). Note: nearly all actives have a fitted effect of over 50% in size. Note: potency is the fitted concentration of half-maximal effect. The note with it: RealTime-Glo luminescence; max response: stronger effect = lower value. The method, boiled down: (§3)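 600 cells/well were plated with the nonlytic NanoLuc/prosubstrate reagent, pre-incubated 5 h, then given 23 nL of compound in DMSO. Incubation at 37 C for 40 h, with luminescence from viable-cell-reduced substrate read repeatedly from 0 h.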

The nature of test [5]: A CellTox Green Cytotoxicity Assay to monitor cytotoxicity in HEK293 cells - 24 hour (AID 1224875). For activity change: series mostly up to about 77 µM. Note: nearly all actives have a fitted effect of over 45% in size. Note: potency is the fitted concentration of half-maximal effect. The method, boiled down: as §1
A short description of test [6]: A CellTox Green Cytotoxicity Assay to monitor cytotoxicity in HepG2 cells - 16 hour (AID 1224876). Note: nearly all actives have a fitted effect of over 45% in size. Note: potency is the fitted concentration of half-maximal effect. The method, boiled down: (§4)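 HepG2 cells, 600/well, preincubated 5 h with CellTox Green dye, then exposed to Tox21 compounds in DMSO at 37 C for up to 40 h. Dead-cell DNA fluorescence read at the indicated time point.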
Test [7] can be described thus: qHTS RealTime-Glo MT Cell Viability Assay in HepG2 cells - 32 hour (AID 1224877). Note: nearly all actives have a fitted effect of over 55% in size. Note: potency is the fitted concentration of half-maximal effect. The method, boiled down: (§5)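 qHTS, HepG2, 600 cells/well, RealTime-Glo (NanoLuc + prosubstrate) added with cells; 5 h preincubation; DMSO compound addition; 37 C; luminescence at 0/8/16/24/32/40 h.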
Test [8] in a line: A CellTox Green Cytotoxicity Assay to monitor cytotoxicity in HepG2 cells - 24 hour (AID 1224878). Note: nearly all actives have a fitted effect of over 45% in size. Note: potency is the fitted concentration of half-maximal effect. The method, boiled down:
as §4

The nature of test [9]: A CellTox Green Cytotoxicity Assay to monitor cytotoxicity in HepG2 cells - 40 hour (AID 1224879). Note: nearly all actives have a fitted effect of over 40% in size. Note: potency is the fitted concentration of half-maximal effect. The method, boiled down:
as §4

Test [10] is described as follows: qHTS RealTime-Glo MT Cell Viability Assay in HEK293 cells - 0 hour (AID 1224880). For activity change, negative = cytotoxicity: top concentration of the series differs between compounds. Note: nearly all actives have a fitted effect of over 45% in size. Note: potency is the fitted concentration of half-maximal effect. The method, boiled down:
as §3

Test [11] is described as follows: A CellTox Green Cytotoxicity Assay to monitor cytotoxicity in HEK293 cells - 32 hour (AID 1224881). Note: nearly all actives have a fitted effect of over 40% in size. Note: potency is the fitted concentration of half-maximal effect. The method, boiled down: as §1
Test [12] in a line: A CellTox Green Cytotoxicity Assay to monitor cytotoxicity in HepG2 cells - 0 hour (AID 1224882). Note: nearly all actives have a fitted effect of over 35% in size. The method, boiled down: as §4
Test [13] can be described thus: A CellTox Green Cytotoxicity Assay to monitor cytotoxicity in HepG2 cells - 32 hour (AID 1224883). Note: nearly all actives have a fitted effect of over 50% in size. Note: potency is the fitted concentration of half-maximal effect. The method, boiled down:
as §4

Test [14] can be described thus: A CellTox Green Cytotoxicity Assay to monitor cytotoxicity in HEK293 cells - 8 hour (AID 1224884). Note: nearly all actives have a fitted effect of over 35% in size. Note: potency is the fitted concentration of half-maximal effect. The method, boiled down:
as §1

A short description of test [15]: qHTS RealTime-Glo MT Cell Viability Assay in HepG2 cells - 16 hour (AID 1224885). Note: nearly all actives have a fitted effect of over 50% in size. Note: potency is the fitted concentration of half-maximal effect. The method, boiled down:
as §5

Test [16] in a line: qHTS RealTime-Glo MT Cell Viability Assay in HEK293 cells - 24 hour (AID 1224886). For activity change, negative = cytotoxicity: top concentration of the series differs between compounds. Note: nearly all actives have a fitted effect of over 50% in size. Note: potency is the fitted concentration of half-maximal effect. The method, boiled down: as §2
Test [17] is described as follows: qHTS RealTime-Glo MT Cell Viability Assay in HEK293 cells - 8 hour (AID 1224887). For activity change, negative = cytotoxicity: top concentration of the series differs between compounds. Note: nearly all actives have a fitted effect of over 50% in size. Note: potency is the fitted concentration of half-maximal effect. The method, boiled down:
as §3

Test [18] in a line: A CellTox Green Cytotoxicity Assay to monitor cytotoxicity in HEK293 cells - 16 hour (AID 1224888). Note: nearly all actives have a fitted effect of over 35% in size. Note: potency is the fitted concentration of half-maximal effect. The method, boiled down: as §1
Test [19] can be described thus: qHTS RealTime-Glo MT Cell Viability Assay in HepG2 cells - 0 hour (AID 1224889). Note: nearly all actives have a fitted effect of over 50% in size. Note: potency is the fitted concentration of half-maximal effect. The method, boiled down:
as §5

Test [20] can be described thus: A CellTox Green Cytotoxicity Assay to monitor cytotoxicity in HepG2 cells - 8 hour (AID 1224890). Note: nearly all actives have a fitted effect of over 45% in size. Note: potency is the fitted concentration of half-maximal effect. The method, boiled down: as §4

Several values for one entry are separate records, joined by “and”; a condition that tells them apart may be missing. Equal entries are not always repeated. Records with an inconclusive call do not appear. Some compounds were tested as several samples or in several runs, with calls that do not always agree. Activity calls are given as the source filed them. Calls come from the whole dose curve; as a rule, active = well fitted curve in the direction sought with a large enough effect in the repeat runs; inconclusive = weak or mixed curves; inactive = no such curve, though single readings can be large; an effect the other way counts as inactive or inconclusive.
% is set by controls: 0 for no effect and ±100 for the full control effect.

For the molecule `CCCCN1CCCC[C@H]1C(=O)Nc1c(C)cccc1C`, the Potency entry in [1], in test [2], in [3], in test [5], in test [6] and in test [7] was “inactive” each time. The Potency result in [8], in [9], in test [10], in [11], in test [12] and in test [13] was “inactive” in each case. Also, the Potency result in [14], in [15], in [16], in test [17], in test [18] and in [19] was “inactive” throughout. Also, in test [20], the Potency result is “inactive”. The max response in test [4] is -2.09% (inactive).
In the case of `NNc1nc(-c2ccc(N)cc2)cs1`, the Potency result in [1], in test [2], in [3], in [5], in test [6] and in test [7] was “inactive” each time. In addition, the Potency result in [8], in [9], in [10], in [11], in test [12] and in test [13] was “inactive” each time. Besides, the Potency result in test [15], in test [17], in [18] and in test [20] was “inactive” each time. Moreover, the Potency in test [4] is 21.9 µM (active).
For `ON=C1CCCC1`, the Potency result in [1], in test [3], in test [5], in test [6], in [7] and in test [8] was “inactive” in each case. Moreover, the Potency result in test [9], in [10], in test [11], in test [13], in [14] and in [15] was “inactive” throughout. In addition, the Potency result in [18], in [19] and in [20] was “inactive” in each case. Besides, the Potency in [2], in [4] and in test [16] was 22.6 µM (active) in each case.
With `CNC(=O)c1ccccc1`, the Potency entry in [1], in test [2], in [3], in [5], in test [6] and in test [7] was “inactive” throughout. The Potency entry in [8], in [9], in test [10], in test [12], in [13] and in test [14] was “inactive” each time. For the same molecule, the Potency entry in [15], in [16], in [17], in [18] and in test [20] was “inactive” each time. The max response in [4] is -8.54% (inactive).
For `COC(=O)C1=C(C)NC(C)=C(C(=O)OCC(C)C)C1c1ccccc1[N+](=O)[O-]` (stereo unspecified), the Potency was 49 µM (active) and inactive in [1]; 38.9 µM (active) in test [2]; 43.6 µM (active) in [3]; 19.5 µM (active) and 23.9 µM (active) in test [4]; 49 µM (active) in [7]; 21.3 µM (active) in [10]. The Potency in test [11] was 49 µM (active) and inactive; in test [15] it was 43.6 µM (active); in [16] it was 24.5 µM (active); in test [17], 21.9 µM (active); in test [19], 21.9 µM (active). Moreover, the Potency result in test [5], in [6], in test [8], in [9], in [12] and in test [13] was “inactive” each time. Moreover, the Potency entry in [14] and in test [20] was “inactive” each time.
Take `O=C(O)c1c(Cl)cccc1Cl`: the Potency result in [1], in [2], in test [3], in [5], in test [6] and in test [7] was “inactive” each time. The Potency result in test [8], in test [9], in test [10], in test [11], in test [12] and in test [13] was “inactive” throughout. For the same molecule, the Potency entry in test [14], in test [15], in test [16], in [17], in [19] and in test [20] was “inactive” each time. Besides, in test [4], the max response was 1.14% (inactive).
`Cc1ccc(O)c(C(C)(C)C)c1`: the Potency was 43.6 µM (active) in test [1]; 48.9 µM (active) in test [5]; 38.8 µM (active) and 34.7 µM (active) in [6]; 43.6 µM (active) and 34.7 µM (active) in test [8]; 43.6 µM (active) and 34.7 µM (active) in test [9]; 43.6 µM (active) in test [11]. Further, the Potency was 43.6 µM (active) and 34.7 µM (active) in test [13]; 48.9 µM (active) and 38.9 µM (active) in test [20]. Further, the Potency entry in test [2], in test [3], in test [7], in test [10], in [12] and in [15] was “inactive” each time. Moreover, the Potency entry in [16], in [17], in [18] and in test [19] was “inactive” each time. Besides, the max response in test [4] is -17.7% (inactive) and -1.19% (inactive).
For the molecule `CCC(C)(C)C1CCCCC1OC(C)=O` (stereo unspecified), the Potency entry in test [1], in test [2], in test [3], in test [5], in [6] and in test [7] was “inactive” in each case. Moreover, the Potency result in test [8], in test [9], in [10], in [11], in test [13] and in [15] was “inactive” in each case. Besides, the Potency entry in [16], in test [17], in test [18], in test [19] and in test [20] was “inactive” in each case. In [4], the max response was 6.6% (inactive).
As for `C[n+]1cc2c3c(ccc2c2ccc4cc5c(cc4c21)OCO5)OCO3`, the Potency was 0.465 µM (active) in test [1]; 0.585 µM (active) in [2]; 0.737 µM (active) in test [3]; 0.585 µM (active) in [4]; 0.737 µM (active) in test [5]; 585 nM (active) in test [6]. Besides, the Potency in [7] was 0.928 µM (active); in test [8], 522 nM (active); in test [9] it was 657 nM (active); in test [11], 0.465 µM (active); in test [13], 585 nM (active); in test [15] it was 0.827 µM (active). Further, the Potency is 0.585 µM (active) in test [16], 0.465 µM (active) in [17], 4.65 µM (active) in [18] and 737 nM (active) in [20]. The activity change, negative = cytotoxicity was -2.48% [at 15.8 µM] (inactive) in [10] and -1.39% [at 15.8 µM] (inactive) in test [19]. Moreover, the cytotoxicity in test [12] was -26.7% [at 15.8 µM] (inactive). For the same molecule, the cytotoxicity increase in [14] was 16.5% [at 15.8 µM] (inactive).
With `CCCCCCCCCCCCCCCCCC[N+](C)(C)Cc1ccccc1`, the Potency in test [1] is 19.7 µM (active); in test [2], 17.5 µM (active); in test [3], 49.5 µM (active); in test [4], 1.75 µM (active); in [5], 24.8 µM (active); in [6] it was 44100 nM (active). The Potency in test [7] is 35 µM (active); in test [8] it was 24800 nM (active); in [9] it was 19700 nM (active); in test [11], 24.8 µM (active); in test [13], 22100 nM (active); in test [14], 19.7 µM (active). In addition, the Potency in [16] is 6.23 µM (active); in [17], 24.8 µM (active); in test [18], 22.1 µM (active); in [20], 55500 nM (active). The Potency entry in [10] and in test [12] was “inactive” throughout.
`CO[Si](CCCNc1ccccc1)(OC)OC`: the Potency result in [1], in [2], in test [3], in [5], in test [6] and in [7] was “inactive” in each case. Besides, the Potency entry in [8], in test [9], in test [10], in test [11], in [12] and in test [13] was “inactive” in each case. The Potency result in test [14], in [15], in [16], in [17], in test [18] and in test [19] was “inactive” in each case. Also, the Potency result in [20] was “inactive”. In addition, the max response in test [4] is 16.6% (inactive).

Source of the values: PubChem BioAssay (Tox21).
